Anthrax LF prot: blocks Bacillus anthracis lethal factor protease; AID 588501; 360,000 tested, 0.12% active; inhibition, % at 10 µM; P15917; multiplex microsphere protease cleavage assay, LF; further: plate controls were buffer without enzyme for full effect and enzyme alone for no effect
Autofluor counter: flagged as autofluorescent in microsphere protease counterscreen. fluorescence intensity (no concentration beside the values). 360,000 tested, 3.1% active. compound autofluorescence counterscreen, microsphere flow cytometry; stronger effect = higher value; in the data active means fluorescence intensity above about 16000; inconclusive means no clear call, values can overlap the other calls
BoNT-A LC inh2: blocks Botulinum neurotoxin A light chain protease; multiplex microsphere protease substrate cleavage, flow cytometry; inhibition, % at 10 µM; 360,000 tested, 0.17% active; AID 588499; further: plate controls were buffer without enzyme for full effect and enzyme alone for no effect
Vc quorum ag: quorum light induction in luxS cqsA deficient V. cholerae | AID 588436 | 350,000 tested, 0.16% active | activation, % at 18.7 µM | V. cholerae BH1578 lux reporter, luminescence, 6 h; in the data active means activation mostly above about 9.7%, no sharp cut-off; inconclusive means no clear call, values can overlap the other calls; inactive means mostly below about 3.7%
BoNT-F LC inh: BoNT F light chain protease inhibition. Multiplex microsphere protease cleavage assay, flow cytometry. inhibition, % at 10 µM. 360,000 tested, 0.22% active; in the data active means inhibition above about 35%, passing the limit was not always enough; inconclusive means no clear call, values can overlap the other calls; further: plate controls were buffer without enzyme for full effect and enzyme alone for no effect
* marks the source's active call; other numbers are inactive results; i = inactive; ? = inconclusive; / = no result shown; + = active, no number. The list is not random: actives were taken first. Their share in the collection is about 3.5%. Unless noted, no stated cut-off is given here; in the data, active means inhibition above about 30%; inconclusive means no clear call, values can overlap the other calls; inactive means below that.

SMILES	Anthrax LF prot	Autofluor counter	BoNT-A LC inh2	Vc quorum ag	BoNT-F LC inh
CCOC(=O)c1cnn(CCOC(=O)Cc2cccs2)c1NC(=O)Cc1cccs1	-1	22856*	1	0	1
O=C(NCCc1ccccc1F)c1cccc2cccnc12	3	7059	27	-2	-76
COc1cc2[nH]c(=S)n(N(C(C)=O)C(C)=O)c(=O)c2cc1OC	0	22631*	2	i	1
O=C(Nc1ccccc1N1CCCCC1)c1ccccc1F	-2	23407*	-1	i	-5
O=C(O)CSc1ncccc1C(=O)O	-4	2554	0	0	-3
Cc1cc(N2CCN(c3ccccc3)CC2)nc(N)n1	1	20567*	?	i	-2
CCCSc1ncnc2c1oc1ccccc12	-4	11031	0	0	0
CCCN(CCC)S(=O)(=O)c1ccc(NC(=O)COc2ccccc2)cc1	2	16179*	?	i	-1
Cc1cc(C(=O)NCc2cc(C(=O)O)oc2C)c(C)o1	-1	6944	-1	17*	2
Cc1ccccc1C(O)c1ccncc1 (stereo unspecified)	-1	19164*	3	0	4
CCN(CC)C(=O)C1=C(C)NC(=S)NC1c1cn(-c2ccccc2)nc1-c1ccc(Cl)cc1 (stereo unspecified)	-1	23563*	0	-1	-2
CCN(CC)C(=O)CSc1nnc(-c2ccncc2)n1N	-2	16267*	0	i	2
CC1(C)Cc2noc(N)c2C(C)(C)N1OC(=O)c1ccccc1	-9	4532	-1	i	-8
CCN(CC(=O)NCc1cccs1)C(=O)c1ccc(-c2ccccc2F)o1	-1	3615	0	-1	-3
N#C/C(=C\C=C\c1ccccc1)c1nc(-c2ccc3c(c2)OCO3)cs1	21	3363	52*	i	10
O=C(OCc1c(Cl)cccc1Cl)c1cccnc1Cl	-1	24071*	?	3	-5
COc1cc(C(=O)OC(C)C(=O)Nc2ccc3c(c2)OCO3)ccc1OCc1c(C)noc1C (stereo unspecified)	2	3864	1	1	-6
Cc1ccc(C(=O)Nc2ccc(S(=O)(=O)NCc3ccco3)cc2)cc1	3	21876*	2	-14	4
CCSc1ccc(-c2cccc([N+](=O)[O-])c2)nn1	-6	4633	-1	i	-10
COc1ccccc1CNC(=O)c1cc(-c2ccccc2)n(Cc2cc(C)no2)n1	2	2799	0	i	-2
Cc1cc(C)cc(Oc2coc3cc(OC(=O)c4cccs4)ccc3c2=O)c1	0	3450	1	i	-4
CCOCCc1nnc(NC(=O)C2CC(=O)N(CCc3ccc(F)cc3)C2)s1 (stereo unspecified)	-2	3965	2	0	1
Cc1ccc(C2CC2C(=O)NNC(=S)Nc2cccc(Cl)c2)cc1 (stereo unspecified)	-2	20873*	-1	-3	-4
Cc1cc(NS(=O)(=O)c2ccc(NC(=O)c3oc4ccccc4c3C)cc2)no1	3	22342*	0	-1	-1
Cc1ccc(S(=O)(=O)N(C)c2ccccc2)cc1	-1	3796	0	i	2
SMILES	Anthrax LF prot	Autofluor counter	BoNT-A LC inh2	Vc quorum ag	BoNT-F LC inh
COc1cc(CN2CCN(C(C)C)C(CCO)C2)ccc1OCc1ccccc1 (stereo unspecified)	-1	2660	0	0	1
Cc1ccc(S(=O)(=O)c2nc(-c3ccccc3)oc2N2CCC(C(N)=O)CC2)cc1	0	5400	0	i	0
CN1CCN(c2nc(-c3ccco3)cc(C(F)(F)F)n2)CC1	-2	17518*	-4	0	-4
CNC(=S)N1N=C(c2ccc(C)cc2)CC1c1ccc(Br)cc1 (stereo unspecified)	-2	23443*	0	i	0
CCOc1ccc2c(c1)nc(SCC(=O)c1ccc(Br)s1)n2C	1	16282*	2	0	-1
N#Cc1ccccc1OCC(=O)Nc1ccccc1C(=O)NC1CC1	-2	5848	1	i	3
O=c1c2ccccc2cnn1-c1ccc2ccccc2c1	-2	23123*	-9	1	-10
Cc1ccc(Cn2c(CN(C)Cc3ccccc3)nc3c2c(=O)n(C)c(=O)n3C)cc1	-4	5955	-1	-1	-9
C=CCn1c(CNC(=O)c2ccco2)nnc1SCC(=O)N1c2ccccc2Sc2ccccc21	-17	18468*	11	3	14
CC1=Nc2ccccc2/C1=C\c1nc(-c2ccc(C(F)(F)F)cc2)oc1O	6	17953*	10	12	-47
CCCOC(=O)C1=C(C)NC(=O)NC1c1cc2c(cc1Br)OCO2 (stereo unspecified)	1	4101	-2	0	-26
Cc1ccc(C2CC2c2n[nH]c(=S)n2-c2ccc(C)cc2)cc1 (stereo unspecified)	-3	24709*	?	-2	-2
COC(=O)c1c(NC(=O)Cc2ccccc2)sc(C)c1C	-1	2470	0	/	-1
COc1cc(OC)cc(-c2c(-c3cccs3)c3cc(-c4ccc(N(C)C)nc4)ccc3n2C)c1	4	3945	0	i	-3
CCOC(=O)NC1(NCC(C)C)Oc2ccccc2O1	-6	16411*	0	i	0
Cc1c(S(=O)(=O)N2CCN(c3cccc(C(F)(F)F)c3)CC2)c(=O)n(C)c(=O)n1C	-8	5536	-1	0	-2
COc1cccc(CNc2ccc(Br)cn2)c1O	-1	24305*	?	i	-6
Cc1ccc(NC(=O)Cn2cnc3sc(C(=O)NCc4ccco4)c(C)c3c2=O)cc1Cl	-6	21778*	4	-1	4
O=C1CC(C(=O)N(c2cccc(F)c2)C(C(=O)NC2CCCC2)c2ccccn2)CS1 (stereo unspecified)	-4	11376	0	2	-6
CCOC(=O)Cc1[nH]nc2c1C(c1cc(OC)ccc1OC)C(C#N)=C(N)O2 (stereo unspecified)	0	21991*	-4	0	-5
Cc1ccc2c(c1)c(/C=C/c1cc[n+](C)cc1)c(C)n2C	-4	20045*	-24	i	-19
COc1ccc(-c2nnn(CC(=O)N(Cc3cccs3)C(C)C(=O)NC3CCCC3)n2)cc1OC (stereo unspecified)	8	10886	3	0	1
COc1ccccc1N1CCN(S(=O)(=O)c2cccc(F)c2)CC1	-2	22849*	-1	11	-2
CNS(=O)(=O)c1cccc(C(=O)OCC(=O)Nc2ccc3ccccc3c2)c1	-9	3695	1	i	-6
Cc1c(NC(=O)COc2ccc(C(C)C)cc2)c(=O)n(-c2ccccc2)n1C	1	5389	0	0	4

Screening data as filed in PubChem.
